Assay outcomes deposited in PubChem by National Center for Advancing Translational Sciences (NCATS).
An excerpt weighted towards active compounds, which were near 4% of everything screened.
D1 potentiator – enhances dopamine response at the human D1 receptor. P21728. HEK293 TREx D1 cells, calcium flux, dopamine EC20 potentiation. potentiation, % at 10 µM. 0.036% of 360,000 active; in the data active = potentiation above about 30%; also: 0% is about no effect
Target sequence (P21728 whole entry, looked up): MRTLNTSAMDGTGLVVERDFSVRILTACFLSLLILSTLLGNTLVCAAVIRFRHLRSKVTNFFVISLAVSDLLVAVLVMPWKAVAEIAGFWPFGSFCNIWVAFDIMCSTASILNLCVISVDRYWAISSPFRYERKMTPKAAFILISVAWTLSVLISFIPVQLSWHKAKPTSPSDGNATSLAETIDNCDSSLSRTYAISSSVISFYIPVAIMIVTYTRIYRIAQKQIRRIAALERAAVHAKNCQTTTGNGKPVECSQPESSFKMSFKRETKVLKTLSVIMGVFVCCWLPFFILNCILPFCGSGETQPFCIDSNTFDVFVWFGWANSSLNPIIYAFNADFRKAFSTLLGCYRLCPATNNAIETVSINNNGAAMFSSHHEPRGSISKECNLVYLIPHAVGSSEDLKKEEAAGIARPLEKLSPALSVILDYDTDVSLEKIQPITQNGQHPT
D1 antag – antagonists of human D1 dopamine receptor; P21728; HEK293 TREx D1 cells, calcium flux, dopamine EC80; hits give low values; activity change, negative = inhibition, % at 10 µM; 3.2% of 360,000 active; AID 504652; in the data active = activity change below about -30%; also: % is scaled to controls: 0 for no effect and ±100 for the full control effect
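Compound effects on dopamine-evoked calcium signalling were measured in tetracycline-induced HEK293 Trex D1 cells. Dopamine at EC80 followed a 180 s compound pre-read, and fluorescence was tracked kinetically for 180 s more.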
Glioma ERSR ind – ER stress response induction in glioma; U87-MG GRP78 promoter luciferase reporter, 16 h; Potency, µM, inactives show at the top dose activation, usual class: activators; 0.02% of 420,000 active; AID 602332; active = well fitted activation curve with a large enough effect; also: potency is read from the fitted curve at half-maximal effect; series mostly up to about 76 µM; % of control where 0% means no effect; nearly all actives have a fitted effect of over 35% in size
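ERSR induction read as luciferase luminescence (Bright-Glo, 10 min at room temperature) in stably transfected human U87-MG glioma cells exposed to compounds for 16 h, using GRP78 as sensor.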
TRHR enhancer – allosterically enhances the human TRH receptor. enhancement, % at 2 µM. P34981. 0.66% of 360,000 active. AID 493056. TRHR cells, fluo-8 calcium fluorescence, EC20 TRH enhancement; in the data active = enhancement above about 30%; also: 0% is about no effect
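TRHR-expressing cells loaded with fluo-8 calcium dye were read kinetically (ex 480/em 530) during compound addition, then stimulated with an EC20 of TRH (10 nM final). Enhancement of the Gq-mediated intracellular calcium response was scored.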
TRHR agonist – TRH receptor (human) agonism | 0.18% of 360,000 active | activation, % at 2 µM | TRHR cells, calcium flux fluo-8, FDSS agonist mode | P34981 | AID 493084; also: 0% is about no effect
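TRHR-expressing cells, plated overnight in medium with 10% serum, were loaded with fluo-8 calcium dye at room temperature. After a 10 s baseline, library compound was pin-added and calcium release was recorded kinetically (ex 480/em 530) as agonist response.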
D1 agonist – activates the human D1 dopamine receptor; HEK293 T-REx D1 cells, calcium flux, agonist mode; activation, % at 2 µM; AID 504660; 1% of 360,000 active; also: 0% is about no effect
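Tetracycline-induced HEK293 TREx D1 cells, force-coupled to calcium signalling, were dye-loaded with a no-wash calcium kit. Compound was pin-added after a 10 s baseline. Fluorescence was read kinetically at 1 cycle/s for 180 s, with calcium rises flagged as agonism.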
* marks the source's active call; other numbers are inactive results; . = no result given; ! = a repeat was not active. Rule as the data show it, unless noted: active = activation above about 30%; inactive = the rest.

SMILES	D1 potentiator	D1 antag	Glioma ERSR ind	TRHR enhancer	TRHR agonist	D1 agonist
Cc1ccc(C(OCC(O)CN2CCCCC2)c2ccccc2)cc1 (configuration not stated)	-12.2	4.0	-4.2%	1.0	1.3	3.0
O=C(O)CCC(=O)N1CCc2cc(S(=O)(=O)NCc3cccs3)ccc21	-2.8	6.8	-1.9%	-0.9	0.6	1.8
N=c1c2c(-c3ccccc3)c(-c3ccccc3)n(Cc3ccccc3)c2ncn1CCCn1ccnc1	2.3	-9.5	-14.1%	-3.2	5.3	118.5*
O=C(Cn1ncc2c(=O)oc3ccccc3c21)NCCCN1CCCC1=O	1.9	3.9	-4.5%	-5.7	0.5	1.4
CC(=O)N(C1CC(C)C(C#N)(C#N)C1(C#N)C#N)N(C)C (configuration not stated)	5.0	4.4	-15.8%	-3.2	0.8	3.0
C=CCNC(=O)N1CCC(n2nccc2NC(=O)CCc2ccccc2)CC1	-3.9	2.8	-6.2%	-7.9	0.3	2.9
CCC(=O)N1CCc2cc(S(=O)(=O)NC(C(=O)Nc3cc(OC)cc(OC)c3)C(C)C)ccc21 (configuration not stated)	3.2	8.1	-1.0%	-3.3	-0.1	-1.1
CN(Cc1ccccc1)C(=O)COC(=O)c1ccccc1NS(=O)(=O)c1cccc(N)c1	-6.4	-31.7*	-3.8%	9.7	-1.0	5.6
Cc1cccc(N2CCN(C(=O)/C=C/c3cccs3)CC2)c1C	-7.1	-41.5*	4.0%	1.0	1.1	8.0
c1ccc(CCN2CCN=C2Nc2ccccc2)cc1	-6.2	-11.9	-7.1%	-7.4	19.2	19.4
CCc1cccc(C)c1NC(=O)C1=C(C(=O)O)CCCC1	-8.7	-82.4*	-5.6%	-0.2	0.4	0.3
COc1ccccc1NC(=O)/C(C#N)=C/c1ccncc1	-4.0	-12.8	0.6%	8.9	0.8	16.5
O=C(NCCCn1ccnc1)c1cn(-c2ccccc2)nc1-c1ccccc1	-8.2	-83.4*	1.1%	-1.5	0.2	0.6
COc1ccc(OCC(=O)OCC(=O)NCc2ccc(F)cc2)cc1	-3.2	-17.5	-3.2%	-2.7	-0.7	1.2
CC(C)(C)c1ccc(C(=O)NC(CC(=O)O)c2ccc(OC3CCCC3)cc2)cc1 (configuration not stated)	-2.2	-8.8	0.1%	-0.1	0.9	0.3
COc1ccccc1Nc1nc(C)cs1	3.1	-3.1	-2.6%	-4.9	0.9	3.1
COc1ccc(C(=O)CCC(=O)Nc2ccccc2C)cc1	-1.1	7.5	-0.2%	3.1	-0.1	-0.6
O=[N+]([O-])c1ccc(Sc2ccccn2)nc1	5.7	-67.6*	-1.0%	1.4	-1.0	1.6
CCCc1nnc(NS(=O)(=O)c2ccccc2)s1	-8.1	-6.4	-1.2%	0.9	0.2	0.5
COc1cc(/C=N/NC(=O)C(N)=O)ccc1OCC(=O)N1C(C)CCCC1C (configuration not stated)	-0.2	-16.7	0.4%	-6.8	1.0	1.6
O=C(COC(=O)c1cccs1)Nc1ccccc1C(F)(F)F	-4.2	-32.0*	0.2%	11.2	0.8	31.6*
O=C(Nc1ccccc1)OCCNC(=O)c1ccccc1	2.0	-18.0	0.8%	5.1	-1.8	7.3
CCOc1cc(S(=O)(=O)Nc2ccccc2CC)ccc1Cl	-8.1	-17.7	-3.4%	-4.1	1.5	9.1
Cc1cc(C)n(-c2ccc(C(=O)Nc3ccccn3)cc2)n1	-4.2	6.7	-7.2%	0.0	0.8	2.9
COC(=O)c1ccc(Cl)c(-c2ccc(/C=N/NC(=O)Nc3ccccc3)o2)c1	-8.4	0.6	-0.4%	31.0*	0.2	1.4
SMILES	D1 potentiator	D1 antag	Glioma ERSR ind	TRHR enhancer	TRHR agonist	D1 agonist
COc1ccc(CCNC(=O)C(=O)NN=C2CCCCCCC2)cc1OC	-7.8	-74.0*	-3.3%	-3.5	-0.7	1.2
COc1ccc2c(c1)CCc1c(C(=O)Nc3c(C)nn(Cc4ccccc4)c3C)noc1-2	-2.0	-31.8*!	2.4%	-4.5	-2.1	17.8
CCOc1cc2[nH]c(=S)n(Cc3ccc(C(=O)O)cc3)c(=O)c2cc1OCC	3.9	-14.9	-6.8%	-1.7	0.6	-0.5
Cc1ccccc1N(C(=O)c1snc(C(N)=O)c1N)C(C(=O)NCC1CCCO1)c1ccc(F)cc1 (configuration not stated)	-7.5	0.9	-2.5%	39.7*	-0.6	6.6
CCc1nn(CC(=O)NCCCN(CC)CC)c(=O)c2cc3occc3n12	0.2	-4.8	-2.0%	5.7	-1.9	3.9
Cc1cc(C(=O)NC2CCCc3c2cnn3-c2cccc(C)c2C)no1 (configuration not stated)	-6.1	-37.8*	2.9%	-4.4	-0.4	5.1
COc1cccc(-n2c(C)nc3c(cnn3-c3ccc(C)c(C)c3)c2=O)c1	1.9	-48.4*	6.3%	0.3	-0.1	8.1
O=C(Nc1ccc(CN2CCOCC2)cc1)c1ccco1	-3.6	-35.4*	-5.9%	-5.9	-0.2	2.1
O=[N+]([O-])c1ccccc1/C=C/CN1CCCCC1CO (configuration not stated)	-4.0	-33.8*	-5.1%	-2.7	-0.5	3.8
CC(C)CNc1nc(Oc2ccc(=O)n(C)n2)nc(N2CCOCC2)n1	-12.3	-43.3*	2.1%	-6.2	-0.7	3.3
O=C(CSc1cn(CC(=O)N2CCCC2)c2ccccc12)Nc1ccccc1C(F)(F)F	-7.0	-44.3*	-3.2%	1.7	1.0	0.2
Cc1cc(C(=O)CN2C(=O)NC(c3ccccc3)(c3ccccc3)C2=O)c(C)n1Cc1ccco1	-3.0	-4.2	-8.1%	1.1	-0.7	22.7
COC(=O)c1[nH]c2ccc(Br)cc2c1NC(=O)C(C)N1CCN(C2CCCCC2)CC1 (configuration not stated)	-4.5	3.9	-12.2%	0.4	1.8	3.0
CN1CCN(c2ccc(S(=O)(=O)N3CCCCC3)cc2NC(=O)c2ccc(C#N)cc2)CC1	-2.3	-44.6*	-1.1%	0.7	0.6	0.7
O=C(Nc1cccc(Cl)c1)Nc1csc([N+](=O)[O-])c1	-3.9	-47.0*	4.1%	-10.5	1.6	27.0
CCN(CC)c1ccc(/C=C(\C#N)c2nc(-c3cccs3)c(NC(C)=O)s2)cc1	15.7	-14.6	.	8.8	63.5*	213.5*
CC(C)N(Cc1nccn1C)C(=O)c1cc(COc2ccc3ncccc3c2)on1	0.8	-6.7	-6.8%	0.5	-0.6	7.8
CC(=O)c1cccc(NC(=S)N2CCc3ccccc32)c1	0.8	-31.7*	6.2%	-5.9	-1.0	2.1
O=C(CSC(=S)N1CCSCC1)c1ccc(Cl)cc1	0.9	-45.6*	4.3%	7.4	1.5	9.2
